This passage reports Potency results from PubChem BioAssay (NCATS).

The target in assay [1] is Calcium and integrin-binding protein 1 (Homo sapiens) (UniProt Q99828). Nature of the assay: Primary qHTS for Identification of Calcium Integrin Binding Protein 1 (CIB1) Competitor (AID 1508620).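 Note: GST tagged CIB1 binding a fluorescein labelled alphaIIb integrin peptide tracer; top concentration of the series differs between compounds.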 The method, boiled down: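 Fluorescence polarization competition: CIB1-GST (1 uM final) preincubated with compound 15 min at room temperature, then FITC-labeled alphaIIb peptide (100 nM final) added for another 15 min. Polarization read at Ex 480/Em 540.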
Background: Quantitative high-throughput screening tests each substance at several concentrations.

Assay [2] in a line: Primary qHTS for small molecule stabilizers of the endoplasmic reticulum resident proteome: Secreted ER Calcium Modulated Protein (SERCaMP) assay (AID 1508630). The method, boiled down:
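The SH-SY5Y reporter protocol was run at 3 concentrations up to 38.3 uM (primary) or 11 concentrations (follow-up): 16 h compound, 100 nM thapsigargin for 4 h, then extracellular luciferase luminescence.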

Assay [3] in a line: A High-Content qHTS Against Drug Library for the Identification of Small Molecules that Inhibit DYT1 Early Onset Primary Dystonia-Associated Cell Pathology (AID 1645839; calls by dose curve; note: potency is the fitted concentration of half-maximal effect). The procedure, abridged:
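Induced EGFP-delE TorsinA cells are imaged after 48 h of compound treatment. Punctate fusion-protein distribution gives the %pathology value, while nuclei counts flag toxicity. Wild-type EGFP-hTOR1A cells define the normal pattern.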

Assay [4] addresses Cytochrome P450 2D6 (Homo sapiens) (UniProt P10635). Nature of the assay: Cytochrome P450 family 2 subfamily D member 6 (CYP2D6) small molecule antagonists: luciferase biochemical (cell-free) qHTS assay (AID 1645840; active = well fitted curve in the direction sought with a large enough effect in the repeat runs; an effect the other way counts as inactive or inconclusive; note: nearly all actives have a fitted effect of over 55% in size; note: potency is the fitted concentration of half-maximal effect). The method, boiled down:
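P450-Glo CYP2D6 system: proluciferin substrate converted by enzyme to luciferin, read by luminescence proportional to activity. Enzyme-substrate mix with compound 10 min at room temperature, then NADPH regeneration 1 h before detection reagent.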

Assay [5] addresses Cytochrome P450 2C9 (Homo sapiens) (UniProt P11712). The assay can be described thus: Cytochrome P450 family 2 subfamily C member 9 (CYP2C9) small molecule antagonists: luciferase biochemical (cell-free) qHTS assay (AID 1645842; active = well fitted curve in the direction sought with a large enough effect in the repeat runs; an effect the other way counts as inactive or inconclusive; note: nearly all actives have a fitted effect of over 55% in size; note: potency is the fitted concentration of half-maximal effect). The method, boiled down: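 P450-Glo CYP2C9 system: proluciferin substrate with enzyme in mix containing 0.4% BSA, 10 min at room temperature, then NADPH regeneration solution added and incubated 1 h at 37C. Detection reagent stopped reaction; luminescence read after 20 min as RLU.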

SMILES strings stand for the structures. Records with an inconclusive call do not appear. Activity calls are given as the source filed them. Unless noted, calls come from the whole dose curve; as a rule, active = well fitted curve in the direction sought with a large enough effect; inconclusive = small, poorly fitted or top-dose-only effect, or another doubt; inactive = no such curve, though single readings can be large; an effect the other way counts as inactive or inconclusive.

Calcium and integrin-binding protein 1 (Homo sapiens), sequence (Q99828 whole entry, looked up): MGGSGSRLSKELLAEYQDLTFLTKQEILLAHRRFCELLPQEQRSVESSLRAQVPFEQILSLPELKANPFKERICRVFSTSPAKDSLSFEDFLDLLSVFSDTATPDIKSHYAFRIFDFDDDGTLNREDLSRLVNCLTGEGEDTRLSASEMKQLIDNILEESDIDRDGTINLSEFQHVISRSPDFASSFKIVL
Cytochrome P450 2C9 (Homo sapiens), sequence (P11712 whole entry, looked up): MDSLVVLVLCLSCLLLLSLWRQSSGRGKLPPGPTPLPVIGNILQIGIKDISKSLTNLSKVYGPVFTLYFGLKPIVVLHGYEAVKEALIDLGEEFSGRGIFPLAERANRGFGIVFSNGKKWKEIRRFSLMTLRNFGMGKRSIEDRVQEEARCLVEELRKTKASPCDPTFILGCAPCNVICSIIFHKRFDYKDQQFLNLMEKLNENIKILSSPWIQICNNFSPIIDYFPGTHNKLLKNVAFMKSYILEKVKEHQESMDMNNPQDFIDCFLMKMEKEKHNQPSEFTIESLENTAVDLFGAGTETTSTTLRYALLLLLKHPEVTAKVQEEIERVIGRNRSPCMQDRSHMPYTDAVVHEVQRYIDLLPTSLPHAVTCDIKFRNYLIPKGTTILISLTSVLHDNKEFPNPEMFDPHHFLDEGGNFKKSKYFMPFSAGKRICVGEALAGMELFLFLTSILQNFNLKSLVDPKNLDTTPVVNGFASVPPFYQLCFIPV
Cytochrome P450 2D6 (Homo sapiens), sequence (P10635 whole entry, looked up): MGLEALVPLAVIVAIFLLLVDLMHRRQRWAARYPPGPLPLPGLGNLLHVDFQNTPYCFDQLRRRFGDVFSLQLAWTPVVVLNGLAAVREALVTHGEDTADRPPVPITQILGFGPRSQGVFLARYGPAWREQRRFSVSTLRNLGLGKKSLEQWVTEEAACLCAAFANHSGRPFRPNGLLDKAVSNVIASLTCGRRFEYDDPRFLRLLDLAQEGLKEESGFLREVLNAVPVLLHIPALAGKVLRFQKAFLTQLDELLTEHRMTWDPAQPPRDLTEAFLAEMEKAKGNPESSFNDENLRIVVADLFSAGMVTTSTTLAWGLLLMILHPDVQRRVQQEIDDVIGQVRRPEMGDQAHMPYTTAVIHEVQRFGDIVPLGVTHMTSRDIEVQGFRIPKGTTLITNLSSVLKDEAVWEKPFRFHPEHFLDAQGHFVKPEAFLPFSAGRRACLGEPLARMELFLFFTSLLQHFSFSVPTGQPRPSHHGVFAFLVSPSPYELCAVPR

`CCN(CC)CC(=O)Nc1c(C)cccc1C(=O)OC`: the Potency entry in assay [1], in assay [2], in assay [3], in assay [4] and in assay [5] was “inactive” in each case.

In the case of `Cc1ncc([N+](=O)[O-])n1C`, the Potency result in assay [1], in assay [2], in assay [3], in assay [4] and in assay [5] was “inactive” throughout.

For `C[C@@H]1C[C@H]2[C@@H]3CCC4=CC(=O)C=C[C@]4(C)[C@@]3(F)[C@@H](O)C[C@]2(C)[C@@]1(O)C(=O)COC(=O)c1ccncc1`, the Potency entry in assay [1], in assay [2] and in assay [3] was “inactive” each time. Further, the Potency is 1.23 µM (active) in assay [4] and 2.45 µM (active) in assay [5].

In the case of `CC(C)NC(=O)c1ccc(C=O)cc1`, the Potency entry in assay [1], in assay [2], in assay [3], in assay [4] and in assay [5] was “inactive” in each case.

In the case of `Cc1cccc(N(C)C(=S)Oc2ccc3c(c2)C2CCC3C2)c1` (stereo not given), the Potency result in assay [1], in assay [2], in assay [3] and in assay [4] was “inactive” each time. For the same compound, in assay [5], the Potency is 7.76 µM (active).

As for `O=C(O)Cc1ccc(OCCNC[C@H](O)c2ccccc2)cc1`, the Potency result in assay [1], in assay [2], in assay [3], in assay [4] and in assay [5] was “inactive” in each case.

For `COc1cc2nc(Cl)nc(N)c2cc1OC`, the Potency result in assay [1], in assay [2], in assay [3], in assay [4] and in assay [5] was “inactive” each time.

Consider `CC[N+](CC)(CC)CCOC(=O)C(C1CCCC1)C1CCCC1`, for which the Potency entry in assay [1], in assay [2], in assay [3] and in assay [5] was “inactive” in each case. Also, the Potency in assay [4] was 3.09 µM (active).

For `O=C(OCC(O)CO)c1ccccc1Nc1ccnc2c(C(F)(F)F)cccc12` (stereo not given), the Potency entry in assay [1], in assay [2] and in assay [3] was “inactive” each time. For the same compound, the Potency in assay [4] is 11 µM (active); in assay [5], 6.17 µM (active).

In the case of `COc1ccc2c(c1)CCCC2=O`, the Potency result in assay [1], in assay [2], in assay [3], in assay [4] and in assay [5] was “inactive” in each case.

In the case of `Oc1ccccc1-c1nnco1`, the Potency result in assay [1], in assay [2], in assay [3], in assay [4] and in assay [5] was “inactive” throughout.

Consider `COc1cc(NS(=O)(=O)c2ccc(N)cc2)nc(C)n1`, for which the Potency entry in assay [1], in assay [2], in assay [3], in assay [4] and in assay [5] was “inactive” throughout.

On to `CN1Cc2cc(C(=O)N3CCC(C4CCNCC4)CC3)ccc2N[C@@H](CC(=O)O)C1=O`, for which the Potency entry in assay [1], in assay [2], in assay [3], in assay [4] and in assay [5] was “inactive” throughout.

As to `CCC[C@H](N[C@@H](C)C(=O)N1[C@H](C(=O)O)C[C@@H]2CCCC[C@@H]21)C(=O)OCC`, the Potency entry in assay [1], in assay [2], in assay [3], in assay [4] and in assay [5] was “inactive” each time.

As for `CCN(CC)C(=O)C1CN2CCc3cc(OC)c(OC)cc3C2CC1OC(C)=O` (stereo not given), the Potency result in assay [1], in assay [2], in assay [3], in assay [4] and in assay [5] was “inactive” in each case.

`COCCc1ccc(OCC2CO2)cc1` (stereo not given): the Potency entry in assay [1], in assay [2], in assay [3], in assay [4] and in assay [5] was “inactive” in each case.

As to `CC1(C)O[C@@H]2C[C@H]3[C@@H]4C[C@H](F)C5=CC(=O)C=C[C@]5(C)[C@@]4(F)[C@@H](O)C[C@]3(C)[C@]2(C(=O)CO)O1`, the Potency entry in assay [1], in assay [2], in assay [3], in assay [4] and in assay [5] was “inactive” in each case.

As to `CCCCCC[C@@H](CCC)C(=O)O`, the Potency result in assay [1], in assay [2], in assay [3], in assay [4] and in assay [5] was “inactive” each time.

`Cc1nc([N+](=O)[O-])cn1-c1ccc([N+](=O)[O-])cc1`: the Potency result in assay [1], in assay [2], in assay [3], in assay [4] and in assay [5] was “inactive” throughout.

Take `Nc1c2ccccc2nc2ccccc12`: the Potency entry in assay [1], in assay [2], in assay [3] and in assay [5] was “inactive” throughout. The Potency in assay [4] was 17.4 µM (active).

As for `C[C@H]1C[C@H]2[C@@H]3CCC4=CC(=O)C=C[C@]4(C)[C@H]3C(=O)C[C@]2(C)[C@@]1(O)C(=O)CO`, the Potency result in assay [1], in assay [2], in assay [3] and in assay [4] was “inactive” each time. For the same compound, in assay [5], the Potency is 15.1 µM (active).

Consider `C[N+]1(CC2COC(c3ccccc3)(c3ccccc3)O2)CCCCC1` (stereo not given), for which the Potency entry in assay [1], in assay [2], in assay [3] and in assay [5] was “inactive” in each case. In addition, the Potency in assay [4] is 1.51 µM (active).

On to `COC(=O)c1ccc(NC(C)=O)cc1OC`, for which the Potency result in assay [1], in assay [2], in assay [3], in assay [4] and in assay [5] was “inactive” in each case.

For `CO[C@]1(NC(=O)CSC(F)F)C(=O)N2C(C(=O)O)=C(CSc3nnnn3CCO)CO[C@H]21`, the Potency entry in assay [1], in assay [2], in assay [3], in assay [4] and in assay [5] was “inactive” each time.

As for `C[C@]12CCC(=O)C=C1CC[C@@H]1[C@@H]2[C@@H](O)C[C@@]2(C)[C@H]1CC[C@]2(O)C(=O)COC(=O)CCC(=O)O`, the Potency result in assay [1], in assay [2], in assay [3], in assay [4] and in assay [5] was “inactive” each time.

As for `O=C(O)[C@H](O)[C@@H](O)[C@H](O[C@@H]1O[C@H](CO)[C@H](O)[C@H](O)[C@H]1O)[C@H](O)CO`, the Potency result in assay [1], in assay [2], in assay [3], in assay [4] and in assay [5] was “inactive” throughout.

On to `CC(C)(C)c1ccc(C(=O)CCCCl)cc1`, for which the Potency entry in assay [1], in assay [2], in assay [3], in assay [4] and in assay [5] was “inactive” throughout.

For the compound `Cc1ccc(/C=N/n2c(-c3ccccc3)csc2=S)cc1`, the Potency entry in assay [1], in assay [2], in assay [3] and in assay [4] was “inactive” in each case. In addition, the Potency in assay [5] was 4.36 µM (active).

In the case of `NC(=O)C1(N2CCCCC2)CCN(CCCN2c3ccccc3CCc3ccc(Cl)cc32)CC1`, the Potency entry in assay [1] and in assay [2] was “inactive” throughout. Moreover, the Potency in assay [3] is 3.98 µM (active); in assay [4], 2.45 µM (active); in assay [5] it was 4.9 µM (active).
